# Screens: PubChem BioAssay, National Center for Advancing Translational Sciences (NCATS)
# Only a selection was taken, and hits are over-represented in it overall.
# DT40 TDP1 no CPT = qHTS for Inhibitors of human tyrosyl-DNA phosphodiesterase 1 (TDP1): qHTS in cells in absence of CPT. DT40 Tdp1-/- hTDP1 cells, no CPT, ATP luminescence, 48 h. Potency, µM (top dose mostly 46.2 µM), without a hit: top-dose activity change, negative = growth inhibition, hits mostly inhibitors. hit rate 15% among 420,000; also: potency is read from the fitted curve at half-maximal effect; nearly all actives have a fitted effect of over 55% in size
#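 Chicken DT40 Tdp1-/- cells stably complemented with human TDP1 were seeded at 400 cells/well with DMSO in place of 20 nM camptothecin. After compound pinning, cells grew at least 48 hr at 37 °C; viability read by CellTiter-Glo luminescence.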
# 12-LOX inh = blocks human arachidonate 12S-lipoxygenase; purified 12hLO, xylenol orange hydroperoxide absorbance; Potency, µM (series often up to 108 µM), for inactives: at the top dose activity change, negative = inhibition, most hits filed as inhibitors; P18054; hit rate 1.1% among 580,000; also: potency is read from the fitted curve at half-maximal effect
# Target sequence (P18054 whole entry, looked up): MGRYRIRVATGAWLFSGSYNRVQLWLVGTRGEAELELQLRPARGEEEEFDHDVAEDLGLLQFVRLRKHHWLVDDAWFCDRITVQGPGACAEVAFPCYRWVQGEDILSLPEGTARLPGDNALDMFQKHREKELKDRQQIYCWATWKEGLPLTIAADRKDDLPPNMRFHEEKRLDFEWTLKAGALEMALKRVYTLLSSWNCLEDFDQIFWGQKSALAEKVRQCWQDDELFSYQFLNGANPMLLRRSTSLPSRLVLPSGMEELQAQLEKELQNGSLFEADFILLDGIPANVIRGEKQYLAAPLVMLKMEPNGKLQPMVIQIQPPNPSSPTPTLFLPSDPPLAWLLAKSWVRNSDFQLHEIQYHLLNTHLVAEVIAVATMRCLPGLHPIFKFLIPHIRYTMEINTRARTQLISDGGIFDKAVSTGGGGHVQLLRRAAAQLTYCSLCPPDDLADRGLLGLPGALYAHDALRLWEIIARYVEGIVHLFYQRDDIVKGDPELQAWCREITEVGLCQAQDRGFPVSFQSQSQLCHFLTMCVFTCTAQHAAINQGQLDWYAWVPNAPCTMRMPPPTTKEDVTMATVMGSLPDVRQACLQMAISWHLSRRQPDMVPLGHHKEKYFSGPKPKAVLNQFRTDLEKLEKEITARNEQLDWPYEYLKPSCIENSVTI
#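 Purified human 12hLO (150 nM final) in 25 mM Hepes, 0.01% Triton X-100, pH 7.0 was preincubated 15 min at room temperature with compound. Then 40 uM arachidonic acid was added, 30 min. Hydroperoxide was read by Fe-XO absorbance ratio 573/405 nm.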
# HT1080 IDH1KD tx = kills HT-1080 cells with IDH1 knockdown | HT-1080 IDH1 knockdown viability, ATP luminescence, 48 h | Potency, µM (titrated, usually from 46.1 µM), without a hit: at the top dose activity, negative = toxicity, actives largely listed as cytotoxic | hit rate 2% among 360,000;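 also: potency is read from the fitted curve at half-maximal effect; 0% = DMSO wells and -100% = cell-free medium wells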
#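 IDH1KD HT-1080 cells, 750/well, RPMI + 5% FBS; compound pinned after 2 h settling; 48 h, 37 °C; CellTiter-Glo luminescence; % activity normalised to DMSO and no-cell wells; curves fitted, classed by r2 and efficacy.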
# TDP1 cell CPT = growth inhibition of DT40 Tdp1-/-;hTDP1 cells with camptothecin (screen for TDP1 inhibitors). hit rate 12% among 420,000. AID 686979. Potency, µM (highest dose often 46.2 µM), for the others: at the top dose activity change, negative = growth inhibition, most hits filed as inhibitors. chicken DT40 Tdp1-/-;hTDP1 cells + 20 nM CPT, ATP luminescence, 48 h; also: potency is read from the fitted curve at half-maximal effect; nearly all actives have a fitted effect of over 55% in size
#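 Cell growth measured by CellTiter-Glo luminescence after a minimum 48 h, 37 C compound exposure with 20 nM CPT in Tdp1-knockout DT40 cells stably expressing hTDP1, seeded 400/well; qHTS titration format.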
# HT1080NT lethal = kills 2HG-producing HT-1080-NT fibrosarcoma cells. HT-1080-NT fibrosarcoma viability, CellTiter-Glo ATP luminescence, 48 h. hit rate 1.6% among 360,000. AID 686970. Potency, µM (highest dose often 46.1 µM), for inactives: at the top dose activity, negative = less viability, usual class: cytotoxic;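 also: NT is the 2HG producing partner of a matched IDH1 knockdown line; potency is read from the fitted curve at half-maximal effect; 0% = DMSO-treated cells and -100% = media-only wells without cells; nearly all actives have a fitted effect of over 55% in size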
#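 Viability by CellTiter-Glo luminescence after 48 h compound exposure at 37C of HT-1080-NT cells (750/well, RPMI, 5% FBS). % activity scaled between DMSO wells and medium-only wells, then curve-fitted and categorized by curve class.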
# IL1B secr inh = inflammasome signaling inhibition, IL-1 beta readout; THP-1 LPS/ATP IL-1B secretion, AlphaLISA, 16 h; hits give low values; activity change, % at 57.5 µM; hit rate 4.7% among 360,000; in the data active = activity change below about -50%; inconclusive = mostly about -30% to -49%
#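 Secreted IL-1B measured by AlphaLISA bead assay after 16 h compound exposure of THP-1 cells; compounds (final up to 57.5 uM) added 1 h before LPS (250 ng/mL) and ATP (1.25 mM) stimulation; lower signal means less secretion.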
# * marks the source's active call; other numbers are inactive results; ? = inconclusive; . = no result shown; [ ] = dose if it differs, or a comment. Unless noted, calls follow the shape of the dose curve; as a rule, active = well fitted curve in the direction sought with a large enough effect; inconclusive = small, poorly fitted or top-dose-only effect, or another doubt; inactive = no such curve, though single readings can be large; an effect the other way counts as inactive or inconclusive. Unless noted, % is scaled to controls: 0 for no effect and ±100 for the full control effect.
SMILES,DT40 TDP1 no CPT,12-LOX inh,HT1080 IDH1KD tx,TDP1 cell CPT,HT1080NT lethal,IL1B secr inh
Cn1cc(-c2ccc(Cl)cc2)c2nc(CNc3ccccc3)cn2c1=O,.,-4%[176 µM],.,.,.,.
COc1ccc(-c2nnc3n2CCN(C(=O)C2CC2)C3)cc1,.,14%[176 µM],.,.,.,.
O=C(/C=C/c1ccc(F)c(F)c1)c1cc2ccccc2o1,.,8%,.,.,.,.
CC(C)C[C@@H]1CC2=C(C(=O)OC(C)(C)O2)[C@H](CCc2ccccc2)O1,?,?,0%,?,-24%,63
Cc1cc(C)c(NC(=O)CN2C(=O)c3cccnc3Sc3ccccc32)c(C)c1,-31%,1%,.,?,.,.
CC(C)c1cccc(NC(=O)COC(=O)c2ccccc2OCc2cccc(Br)c2)c1,16µM*,.,.,?,.,.
Cc1cccc(CS(=O)(=O)c2ncc(Cl)c(C(=O)Nc3nnc(C(C)C)s3)n2)c1,13µM*,?,7.3µM*,4.6µM*,10µM*,-102*
O=C1c2ccccc2CC[C@H]1CNCCc1ccc(O)cc1,13µM*,3%,.,13µM*,.,.
COc1cccc(Cn2c(=O)c(-c3ccc(Cl)cc3)nc3cnc(N4CCN(C)CC4)nc32)c1,-28%,?,.,3%,.,.
C=CCNCCOc1ccc(C)cc1[N+](=O)[O-],7%,-30%,-4%,-2%,0%,-21
CCCc1nc2ccc(Cl)cn2c1Cc1cccc(Cl)c1,8.2µM*,?,?,10µM*,?,-3
O=C(CNS(=O)(=O)c1ccc(Br)s1)N1CCN(c2ccc(F)cc2)CC1,23µM*,?,-1%,?,-2%,-1
CC1CCN(C(=O)CSc2nc(-c3ccc(C(C)C)cc3)no2)CC1,23µM*,-40%,.,21µM*,.,.
CC(=O)c1ccc(NC(=O)Cn2c3ncccc3c(=O)n2-c2ccc(C)cc2)cc1,16µM*,-19%,.,16µM*,.,.
O=C(O)c1ccccc1C(=O)N1CCN(c2ncccn2)CC1,-13%,0%,12%,-12%,12%,32
CCOc1cc(/C=C2\SC(=O)N(CC(=O)Nc3ccccc3F)C2=O)cc([N+](=O)[O-])c1O,21µM*,?,0%,8.2µM*,-6%,-20
O=C(CCl)c1ccc(Cc2ncc(C(F)(F)F)cc2Cl)s1,5.2µM*,?,-13%,3.3µM*,-19%,-104*
O=C(NCc1cccc(Cl)c1)Nc1ccccc1Cl,.,-26%,.,.,.,.
Cc1ccc2nc(-c3ccc(NC(=O)COC(=O)c4ccco4)cc3)sc2c1,?,-17%,?,-22%,?,-51*
Cc1cccn2c(=O)c3cc(C(=O)N4CCOCC4)sc3nc12,.,-13%,.,.,.,.
COc1cc(C(=O)NNC(=O)c2ccc(NC(C)=O)cc2)cc(OC)c1OC,-14%,6%,16%,-9%,27%,-8
CCCC(=O)N1CCN(c2nc3ccc(Cl)cc3s2)CC1,?,-2%,4%,?,-3%,-8
Cc1ccc(NS(=O)(=O)c2cc([N+](=O)[O-])ccc2N/N=C/c2ccccc2)c(C)c1,.,0%,.,.,.,.
O=C(COc1ccc(F)cc1F)N1CCCCCCC1,?,-4%,1%,-5%,6%,7
COc1ccc(-c2nc3cc(C(C)C)ccc3o2)cc1NC(=O)COc1ccc(C)cc1C,?,6%,.,6.5µM*,.,.
